# Reference: the supplement of paper PMC4466140
# Legend:
# Assay in all cases: SPOT peptide array binding signal intensity (averaged, normalized) (arbitrary units (background-subtracted, floor 0; scale differs between SH3 domains)); higher = stronger binding of the SH3 domain to the peptide
# CaNbp2 = biological target: CaNbp2
# Procedure, shortened: (§1)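 Four yeast species supplied the SH3 domains, which were expressed as GST fusions in E. coli BL21(DE3) and purified on glutathione Sepharose. Incubation with cellulose membranes carrying synthetic 15-mer peptides, cysteines exchanged for serines, ran overnight at 4°C at 10 μg/ml in TBS-based blocking buffer. Binding signal is reported as normalized, background-subtracted spot intensity averaged over replicates, in arbitrary units not shared between domains.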
# CaRvs167 = biological target: CaRvs167
# Procedure, shortened: as §1
# CaRvs167-3 = biological target: CaRvs167-3
# Procedure, shortened: as §1
# CaSho1 = biological target: CaSho1
# Procedure, shortened: as §1
# CaSla1-D1-D2 = biological target: CaSla1-D1-D2
# Procedure, shortened: as §1
# CaSla1-D3 = biological target: CaSla1-D3
# Procedure, shortened: as §1
# ScAbp1 = biological target: ScAbp1
# Procedure, shortened: as §1
# ScBbc1 = biological target: ScBbc1
# Procedure, shortened: as §1
# ScBem1-D1 = biological target: ScBem1-D1
# Procedure, shortened: as §1
# ScBzz1-D1 = biological target: ScBzz1-D1
# Procedure, shortened: as §1
# ScBzz1-D2 = biological target: ScBzz1-D2
# Procedure, shortened: as §1
# ScCyk3 = biological target: ScCyk3
# Procedure, shortened: as §1
# ScFus1 = biological target: ScFus1
# Procedure, shortened: as §1
# ScHof1 = biological target: ScHof1
# Procedure, shortened: as §1
# ScHse1 = biological target: ScHse1
# Procedure, shortened: as §1
# ScLsb1 = biological target: ScLsb1
# Procedure, shortened: as §1
# ScLsb2 = biological target: ScLsb2
# Procedure, shortened: as §1
# ScLsb3 = biological target: ScLsb3
# Procedure, shortened: as §1
# ScLsb4 = biological target: ScLsb4
# Procedure, shortened: as §1
# ScMyo3 = biological target: ScMyo3
# Procedure, shortened: as §1
# ScMyo5 = biological target: ScMyo5
# Procedure, shortened: as §1
# ScNbp2 = biological target: ScNbp2
# Procedure, shortened: as §1
# ScPex13 = biological target: ScPex13
# Procedure, shortened: as §1
# ScRvs167 = biological target: ScRvs167
# Procedure, shortened: as §1
# ScSho1 = biological target: ScSho1
# Procedure, shortened: as §1
# ScSla1-D1-D2 = biological target: ScSla1-D1-D2
# Procedure, shortened: as §1
# ScSla1-D3 = biological target: ScSla1-D3
# Procedure, shortened: as §1
# SpAbp1-D1 = biological target: SpAbp1-D1
# Procedure, shortened: as §1
# SpBbc1 = biological target: SpBbc1
# Procedure, shortened: as §1
# SpBzz1-D1 = biological target: SpBzz1-D1
# Procedure, shortened: as §1
# SpBzz1-D2 = biological target: SpBzz1-D2
# Procedure, shortened: as §1
# SpCyk3 = biological target: SpCyk3
# Procedure, shortened: as §1
# SpHof1 = biological target: SpHof1
# Procedure, shortened: as §1
# SpHof1-2 = biological target: SpHof1-2
# Procedure, shortened: as §1
# SpHof1-3 = biological target: SpHof1-3
# Procedure, shortened: as §1
# SpHse1 = biological target: SpHse1
# Procedure, shortened: as §1
# SpLsb1 = biological target: SpLsb1
# Procedure, shortened: as §1
# SpLsb4 = biological target: SpLsb4
# Procedure, shortened: as §1
# SpMyo1 = biological target: SpMyo1
# Procedure, shortened: as §1
# SpNbp2 = biological target: SpNbp2
# Procedure, shortened: as §1
# SpPex13 = biological target: SpPex13
# Procedure, shortened: as §1
# SpRvs167 = biological target: SpRvs167
# Procedure, shortened: as §1
# SpSla1-D1-D2 = biological target: SpSla1-D1-D2
# Procedure, shortened: as §1
# SpSla1-D3 = biological target: SpSla1-D3
# Procedure, shortened: as §1
# AgAbp1 = biological target: AgAbp1
# Procedure, shortened: as §1
# AgBbc1 = biological target: AgBbc1
# Procedure, shortened: as §1
# AgBem1-D1 = biological target: AgBem1-D1
# Procedure, shortened: as §1
# AgBzz1-D1 = biological target: AgBzz1-D1
# Procedure, shortened: as §1
# AgBzz1-D2 = biological target: AgBzz1-D2
# Procedure, shortened: as §1
# AgCyk3 = biological target: AgCyk3
# Procedure, shortened: as §1
# AgFus1 = biological target: AgFus1
# Procedure, shortened: as §1
# AgHof1 = biological target: AgHof1
# Procedure, shortened: as §1
# AgHse1 = biological target: AgHse1
# Procedure, shortened: as §1
# AgLsb1 = biological target: AgLsb1
# Procedure, shortened: as §1
# AgLsb4 = biological target: AgLsb4
# Procedure, shortened: as §1
# AgMyo5 = biological target: AgMyo5
# Procedure, shortened: as §1
# AgNbp2 = biological target: AgNbp2
# Procedure, shortened: as §1
# AgRvs167 = biological target: AgRvs167
# Procedure, shortened: as §1
# AgSho1 = biological target: AgSho1
# Procedure, shortened: as §1
# AgSla1-D1-D2 = biological target: AgSla1-D1-D2
# Procedure, shortened: as §1
# AgSla1-D3 = biological target: AgSla1-D3
# Procedure, shortened: as §1
# CaAbp1-D1 = biological target: CaAbp1-D1
# Procedure, shortened: as §1
# CaAbp1-D2 = biological target: CaAbp1-D2
# Procedure, shortened: as §1
# CaBbc1 = biological target: CaBbc1
# Procedure, shortened: as §1
# CaBem1-D1 = biological target: CaBem1-D1
# Procedure, shortened: as §1
# CaBzz1-D1 = biological target: CaBzz1-D1
# Procedure, shortened: as §1
# CaBzz1-D2 = biological target: CaBzz1-D2
# Procedure, shortened: as §1
# CaCyk3 = biological target: CaCyk3
# Procedure, shortened: as §1
# CaFus1 = biological target: CaFus1
# Procedure, shortened: as §1
# CaHof1 = biological target: CaHof1
# Procedure, shortened: as §1
# CaHse1 = biological target: CaHse1
# Procedure, shortened: as §1
# CaLsb1 = biological target: CaLsb1
# Procedure, shortened: as §1
# CaLsb4 = biological target: CaLsb4
# Procedure, shortened: as §1
# CaMyo5 = biological target: CaMyo5
# Procedure, shortened: as §1
binder,measurement,setting,value
DGNEEKPLLPTRPNK,SPOT peptide array binding signal intensity,CaNbp2,4.5
same,SPOT peptide array binding signal intensity,CaRvs167,382
same,SPOT peptide array binding signal intensity,CaRvs167-3,22
same,SPOT peptide array binding signal intensity,CaSho1,1.5
same,SPOT peptide array binding signal intensity,CaSla1-D1-D2,≤ 0
same,SPOT peptide array binding signal intensity,CaSla1-D3,≤ 0
same,SPOT peptide array binding signal intensity,ScAbp1,≤ 0
same,SPOT peptide array binding signal intensity,ScBbc1,306
same,SPOT peptide array binding signal intensity,ScBem1-D1,6.5
same,SPOT peptide array binding signal intensity,ScBzz1-D1,34.2
same,SPOT peptide array binding signal intensity,ScBzz1-D2,≤ 0
same,SPOT peptide array binding signal intensity,ScCyk3,≤ 0
same,SPOT peptide array binding signal intensity,ScFus1,≤ 0
same,SPOT peptide array binding signal intensity,ScHof1,41.6
same,SPOT peptide array binding signal intensity,ScHse1,15
same,SPOT peptide array binding signal intensity,ScLsb1,209
same,SPOT peptide array binding signal intensity,ScLsb2,10
same,SPOT peptide array binding signal intensity,ScLsb3,7260
same,SPOT peptide array binding signal intensity,ScLsb4,4200
same,SPOT peptide array binding signal intensity,ScMyo3,0.5
same,SPOT peptide array binding signal intensity,ScMyo5,8.12
same,SPOT peptide array binding signal intensity,ScNbp2,≤ 0
same,SPOT peptide array binding signal intensity,ScPex13,855
same,SPOT peptide array binding signal intensity,ScRvs167,871
same,SPOT peptide array binding signal intensity,ScSho1,≤ 0
same,SPOT peptide array binding signal intensity,ScSla1-D1-D2,≤ 0
same,SPOT peptide array binding signal intensity,ScSla1-D3,≤ 0
same,SPOT peptide array binding signal intensity,SpAbp1-D1,≤ 0
same,SPOT peptide array binding signal intensity,SpBbc1,0.5
same,SPOT peptide array binding signal intensity,SpBzz1-D1,≤ 0
same,SPOT peptide array binding signal intensity,SpBzz1-D2,≤ 0
same,SPOT peptide array binding signal intensity,SpCyk3,≤ 0
same,SPOT peptide array binding signal intensity,SpHof1,0.25
same,SPOT peptide array binding signal intensity,SpHof1-2,0.875
same,SPOT peptide array binding signal intensity,SpHof1-3,1.88
same,SPOT peptide array binding signal intensity,SpHse1,≤ 0
same,SPOT peptide array binding signal intensity,SpLsb1,1100
same,SPOT peptide array binding signal intensity,SpLsb4,3290
same,SPOT peptide array binding signal intensity,SpMyo1,≤ 0
same,SPOT peptide array binding signal intensity,SpNbp2,≤ 0
same,SPOT peptide array binding signal intensity,SpPex13,≤ 0
same,SPOT peptide array binding signal intensity,SpRvs167,467
same,SPOT peptide array binding signal intensity,SpSla1-D1-D2,≤ 0
same,SPOT peptide array binding signal intensity,SpSla1-D3,≤ 0
VPVAPPPPPASLGQS,SPOT peptide array binding signal intensity,AgAbp1,≤ 0
same,SPOT peptide array binding signal intensity,AgBbc1,≤ 0
same,SPOT peptide array binding signal intensity,AgBem1-D1,15
same,SPOT peptide array binding signal intensity,AgBzz1-D1,0.5
same,SPOT peptide array binding signal intensity,AgBzz1-D2,≤ 0
same,SPOT peptide array binding signal intensity,AgCyk3,≤ 0
same,SPOT peptide array binding signal intensity,AgFus1,≤ 0
same,SPOT peptide array binding signal intensity,AgHof1,≤ 0
same,SPOT peptide array binding signal intensity,AgHse1,17
same,SPOT peptide array binding signal intensity,AgLsb1,0.25
same,SPOT peptide array binding signal intensity,AgLsb4,≤ 0
same,SPOT peptide array binding signal intensity,AgMyo5,4.25
same,SPOT peptide array binding signal intensity,AgNbp2,≤ 0
same,SPOT peptide array binding signal intensity,AgRvs167,3
same,SPOT peptide array binding signal intensity,AgSho1,≤ 0
same,SPOT peptide array binding signal intensity,AgSla1-D1-D2,6
same,SPOT peptide array binding signal intensity,AgSla1-D3,1
same,SPOT peptide array binding signal intensity,CaAbp1-D1,2
same,SPOT peptide array binding signal intensity,CaAbp1-D2,4
same,SPOT peptide array binding signal intensity,CaBbc1,0.5
same,SPOT peptide array binding signal intensity,CaBem1-D1,≤ 0
same,SPOT peptide array binding signal intensity,CaBzz1-D1,89
same,SPOT peptide array binding signal intensity,CaBzz1-D2,9.5
same,SPOT peptide array binding signal intensity,CaCyk3,≤ 0
same,SPOT peptide array binding signal intensity,CaFus1,16
same,SPOT peptide array binding signal intensity,CaHof1,≤ 0
same,SPOT peptide array binding signal intensity,CaHse1,≤ 0
same,SPOT peptide array binding signal intensity,CaLsb1,0.75
same,SPOT peptide array binding signal intensity,CaLsb4,≤ 0
same,SPOT peptide array binding signal intensity,CaMyo5,13.5
same,SPOT peptide array binding signal intensity,CaNbp2,17.5
same,SPOT peptide array binding signal intensity,CaRvs167,≤ 0
same,SPOT peptide array binding signal intensity,CaRvs167-3,1.5
same,SPOT peptide array binding signal intensity,CaSho1,28
same,SPOT peptide array binding signal intensity,CaSla1-D1-D2,≤ 0
same,SPOT peptide array binding signal intensity,CaSla1-D3,≤ 0
same,SPOT peptide array binding signal intensity,ScAbp1,0.5
same,SPOT peptide array binding signal intensity,ScBbc1,2.5
same,SPOT peptide array binding signal intensity,ScBem1-D1,0.5
same,SPOT peptide array binding signal intensity,ScBzz1-D1,3
same,SPOT peptide array binding signal intensity,ScBzz1-D2,8.5
same,SPOT peptide array binding signal intensity,ScCyk3,≤ 0
same,SPOT peptide array binding signal intensity,ScFus1,≤ 0
same,SPOT peptide array binding signal intensity,ScHof1,≤ 0
same,SPOT peptide array binding signal intensity,ScHse1,4
same,SPOT peptide array binding signal intensity,ScLsb1,≤ 0
same,SPOT peptide array binding signal intensity,ScLsb2,≤ 0
same,SPOT peptide array binding signal intensity,ScLsb3,≤ 0
same,SPOT peptide array binding signal intensity,ScLsb4,4
same,SPOT peptide array binding signal intensity,ScMyo3,372
same,SPOT peptide array binding signal intensity,ScMyo5,91
same,SPOT peptide array binding signal intensity,ScNbp2,≤ 0
same,SPOT peptide array binding signal intensity,ScPex13,≤ 0
same,SPOT peptide array binding signal intensity,ScRvs167,≤ 0
same,SPOT peptide array binding signal intensity,ScSho1,3
same,SPOT peptide array binding signal intensity,ScSla1-D1-D2,≤ 0
same,SPOT peptide array binding signal intensity,ScSla1-D3,1.5
same,SPOT peptide array binding signal intensity,SpAbp1-D1,≤ 0
same,SPOT peptide array binding signal intensity,SpBbc1,≤ 0
same,SPOT peptide array binding signal intensity,SpBzz1-D1,237
same,SPOT peptide array binding signal intensity,SpBzz1-D2,1.25
same,SPOT peptide array binding signal intensity,SpCyk3,≤ 0
same,SPOT peptide array binding signal intensity,SpHof1,≤ 0
same,SPOT peptide array binding signal intensity,SpHof1-2,≤ 0
same,SPOT peptide array binding signal intensity,SpHof1-3,0.5
same,SPOT peptide array binding signal intensity,SpHse1,1
same,SPOT peptide array binding signal intensity,SpLsb1,≤ 0
same,SPOT peptide array binding signal intensity,SpLsb4,≤ 0
same,SPOT peptide array binding signal intensity,SpMyo1,49.8
same,SPOT peptide array binding signal intensity,SpNbp2,1.5
same,SPOT peptide array binding signal intensity,SpPex13,≤ 0
same,SPOT peptide array binding signal intensity,SpRvs167,3.33
same,SPOT peptide array binding signal intensity,SpSla1-D1-D2,≤ 0
same,SPOT peptide array binding signal intensity,SpSla1-D3,≤ 0
